Source: PubChem (National Center for Advancing Translational Sciences (NCATS))
A selection: hits, their analogues and other compounds. The true share with any hit is near 7.1%.
IL-1B inflam inh – blocks inflammasome-driven IL-1 beta release | THP-1 LPS/ATP IL-1B secretion, AlphaLISA, 16 h; active compounds read low | activity change, % at 57.5 µM | hit rate 4.7% among 360,000; in the data active = activity change below about -50%; inconclusive = mostly about -30% to -49%; also: % is scaled to controls: 0 for no effect and ±100 for the full control effect
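Secreted IL-1B measured by AlphaLISA bead assay after 16 h compound exposure of THP-1 cells; compounds (final up to 57.5 uM) added 1 h before LPS (250 ng/mL) and ATP (1.25 mM) stimulation; lower signal means less secretion.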
ATXN2 expr inh – ATXN2 expression inhibition; HEK-293 ATXN2-luciferase reporter, luminescence, 24 h; Potency, µM (highest dose often 57 µM), inactives show at the top dose activity change, negative = inhibition, usual class: inhibitors; hit rate 0.72% among 360,000; AID 1745845; also: potency is read from the fitted curve at half-maximal effect; % is scaled to controls: 0 for no effect and ±100 for the full control effect; nearly all actives have a fitted effect of over 55% in size
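qHTS (up to 57 uM final) was run with 24 h compound exposure of reporter cells at 37 °C. Each well was multiplexed: SteadyGlo luminescence measured ATXN2-luciferase expression after a fluorogenic Gly-Phe-AFC viability readout (25 uM final).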
SW480 rerep – DNA re-replication induction in SW480 cells. Potency, µM (series often up to 46.1 µM), for the others: at the highest dose re-replication activation, usual class: activators. SW480 DNA re-replication, Hoechst DNA content imaging, 48 h. AID 624297. hit rate 1.8% among 340,000; also: potency is read from the fitted curve at half-maximal effect; % of control where 0% means no effect; nearly all actives have a fitted effect of over 55% in size
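Readout is total intensity of Hoechst-stained nuclei, excited at 405 nm and collected at 500-530 nm. Compound treatment lasted 48 hr at 37 C in 5% CO2 before staining.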
PINK1 modulator – modulators of PINK1 expression. PINK1 immunofluorescence, high-content cytometry, 24 h. Potency, µM (titrated, usually from 76.6 µM), inactives show at the top dose activation (PINK1 increase), usual class: activators. hit rate 0.2% among 410,000. AID 624263; active = well fitted activation curve with a large enough effect; inconclusive = small, poorly fitted or top-dose-only effect; cell line not stated here; also: potency is read from the fitted curve at half-maximal effect; % of control where 0% means no effect; nearly all actives have a fitted effect of over 65% in size
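Stable cell line, 250 cells/well, 12 h attachment; compounds pinned at 5 concentrations, 24 h; CCCP control. Fixed with nuclear dye, primary antibodies 12 h at 10 degrees C, secondary plus cell stain; laser-scanning cytometer read.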
MCF10A rereplic – inducers of DNA re-replication in MCF 10A breast cells | Potency, µM (highest dose often 46.1 µM), for the others: at the top dose activity, positive = re-replication, actives largely listed as activators | hit rate 2.9% among 350,000 | MCF 10A DNA re-replication, Hoechst nuclear intensity, 48 h | AID 624296; also: potency is read from the fitted curve at half-maximal effect; % of control where 0% means no effect; nearly all actives have a fitted effect of over 50% in size
S2 tox – cell viability loss in ATXN counter-screen | S2 cells (HEK-293 line with an ATXN2-luciferase reporter) viability, CellTiter-Fluor protease fluorescence, 24 h | Potency, µM (highest dose often 56.7 µM), usual class: cytotoxic | hit rate 0.49% among 400,000 | AID 651635; also: potency is read from the fitted curve at half-maximal effect; nearly all actives have a fitted effect of over 40% in size
The depositor's hits bear a star; i = inactive; u = inconclusive; x = no result shown; [ ] = another dose, or the depositor's remark. Unless noted, calls follow the shape of the dose curve; as a rule, active = well fitted curve in the direction sought with a large enough effect; inconclusive = small, poorly fitted or top-dose-only effect, or another doubt; inactive = no such curve, though single readings can be large; an effect the other way counts as inactive or inconclusive.

SMILES	IL-1B inflam inh	ATXN2 expr inh	SW480 rerep	PINK1 modulator	MCF10A rereplic	S2 tox
CCCCN(CC)C(=O)CSc1nc2n[nH]c(C)c2c(=N)n1-c1cccc(OC)c1	x	x	x	4.2%	x	x
CCN1CCN(CCNC(=O)c2ccc3c(c2)N(Cc2ccc(F)cc2)C(=O)/C(=C/c2ccccc2)S3)CC1	-102.2*	u	u	-3.4%	u	u
Cc1cc(C)cc(NC(=O)Cn2cc(C(=O)c3ccncc3)c(=O)c3cc(C)c(C)cc32)c1	x	x	x	3.5%	x	x
CCOC(=O)c1c(-c2ccccc2)oc2ccc(OCC(O)CN(C)C)cc12 (centres undefined)	-65.1*	-36.2%	u	-4.2%	5.4%	u
CCOC(=O)N1CCN(C(=O)c2cnn(-c3cccc(F)c3)c2-n2cccc2)CC1	x	x	x	-0.7%	x	x
COc1ccc2cc(C3CC(c4cccs4)=NN3C(C)=O)c(Cl)nc2c1 (centres undefined)	10.4	-2.6%	-15.5%	10.6%	8.0%	i
NC(=O)CCN1CCN(CCOC2Cc3cc(Cl)ccc3Sc3ccccc32)CC1 (centres undefined)	-52.7*	-26.3%	u	-1.8%	u	u
CCCCc1ccc2nc(NC(=O)OC)[nH]c2c1	x	21.1%	0.128µM*	x	u	u
COc1ccc(/C=C2\SC(N3CCc4ccccc4C3)=NC2=O)cc1OC	-29.4	-6.3%	69.1%	8.4%	3.66µM*	i
c1ccc(N=c2nc(-c3ccccc3)n(-c3ccccc3)s2)cc1	x	x	x	15.8µM*	x	x
COc1ccc(OCC(=O)Nc2ccc3c(c2)nc(CCN2CCC(C)CC2)n3C)cc1	-17.3	-5.0%	-19.2%	-2.5%	-1.5%	i
COc1cc(C2C(C(=O)c3cc4ccccc4o3)=C(O)C(=O)N2c2cc(C)on2)cc(OC)c1OC (centres undefined)	7.6	-18.3%	-4.0%	u	u	i
O=C(Nc1ccc(N2CCOCC2)cc1)c1cccc2ccccc12	-9.9	-10.5%	9.2µM*	9.3%	29.2%	i
CCOC(=O)c1ccc(NC(=O)Cn2nc(C)c3ccccc3c2=O)cc1	38.6	11.4%	u	-0.5%	2.1%	i
N#Cc1cc2c(=O)n3ccccc3nc2n(-c2ccccc2Cl)c1=O	-3.3	u	4.61µM*	6.6%	4.11µM*	x
O=C1C(=Cc2cccn2-c2ccccc2)C(=O)c2ccccc21	10.8	6.1%	18.4µM*	u	9.4%	i
CN(Cc1c(F)cccc1Cl)C(=O)CNC(=O)c1sc2ccccc2c1Cl	-51.8*	-12.6%	9.7%	2.0%	16.6%	i
Cc1cccn2c(=O)c3cc(C(=O)NC4CCS(=O)(=O)C4)n(Cc4ccccc4)c3nc12 (centres undefined)	1.3	-19.7%	2.59µM*	7.2%	13µM*	u
COc1ccc(C(C)=O)cc1CSc1nnc(Nc2ccc(C)cc2)s1	-66.5*	-11.9%	1.3%	-0.4%	5.6%	i
COc1ccccc1NC(=O)N(Cc1cc2cc(OC)c(OC)cc2[nH]c1=O)CC1CCCO1 (centres undefined)	u	-18.5%	12.9%	1.2%	u	i
CCOC(=O)c1c(CN(C)C)n(-c2ccccc2)c2cc(Br)c(OC)cc12	-7.9	17.3%	u	u	u	i
C/C(=N\NC(=O)c1cc2c(s1)CCC(C)C2)c1ccncc1 (centres undefined)	0.0	x	-3.6%	2.3%	14.6µM*	i
COc1ccccc1N1CCN(c2ncccc2-c2nc(-c3ccc(Cl)cc3)no2)CC1	x	23.7%	x	-1.3%	x	i
Cc1[nH]c2ccccc2c1C(=O)/C=C/c1ccccc1	-95.5*	68.8%	u	-4.3%	u	i
CC1CCN(C(=O)c2ccc(S(=O)(=O)Cc3cccc(F)c3)c([N+](=O)[O-])c2)CC1	-86.1*	-8.4%	u	-1.5%	-40.2%	i
SMILES	IL-1B inflam inh	ATXN2 expr inh	SW480 rerep	PINK1 modulator	MCF10A rereplic	S2 tox
O=[N+]([O-])c1ccc(NN=C(Oc2ccccc2)c2ccc([N+](=O)[O-])cc2)cc1	u	x	x	3.3%	x	x
Cc1ccc2nc3sc(C(=O)Nc4ccc(F)cc4)cc3cc2c1	x	7.9%	x	-1.3%	x	i
OC(CNCc1ccccc1)(c1ccc(F)cc1)c1ccc(F)cc1	u	x	16.2%	x	u	x
CC(/C=C/c1ccc(N(C)C)cc1)=N\N=C1\NC(=O)CC(C(=O)Nc2ccccc2)S1 (centres undefined)	-22.2	3.7%	u	-0.2%	11.6µM*	i
CCOc1cc(/C=C(\C#N)C(=O)Nc2ccc(OC)cc2)ccc1OCc1cc(=O)n2nc(CC)sc2n1	x	-14.8%	x	4.0%	x	i
O=C1CCCc2c1sc1nc3n(c(=O)c21)CCCCC3	1.5	90.3%	-2.3%	-1.8%	14.9%	u
NS(=O)(=O)c1cccc(NC(=O)c2cc(=O)c3ccccc3o2)c1	-6.1	0.2%	-3.1%	6.1%	-2.1%	i
CCOc1cc2c(cc1O)C(=NOC)CC1C2CCC2(C)C(O)CCC12 (centres undefined)	-18.7	11.0%	5.8µM*	2.4%	2.06µM*	i
Oc1cccc(Nc2c3ccccc3nc3ccccc23)c1	-24.9	x	6.6%	5.4%	u	x
CCS(=O)(=O)c1ccc(OC)c(C(=O)OC)c1	x	11.7%	x	x	x	i
COc1ccc(CN2CCC(CO)(Cc3cccc(C(F)(F)F)c3)CC2)cc1Cn1cccn1	-75.3*	x	u	1.2%	u	i
COc1cc(C(=O)N2CC(=O)Nc3ccccc32)cc(OC)c1OC	62.7	x	x	6.7%	x	i
Cc1nc(CC(=O)N2CCC(n3c(C4CCC4)nc4cccnc43)CC2)cs1	x	x	x	-0.1%	x	u
O=S(=O)(c1cccc(Cl)c1)c1nnn2c1nc(NCc1ccc3c(c1)OCO3)c1sccc12	x	-6.5%	x	1.3%	x	i
CN(Cc1c(C(=O)N/N=C/c2ccccc2)nnn1-c1nonc1N)c1ccccc1	0.0	-20.7%	0.6%	2.2%	6.9%	i
COc1ccc(C2C(C(=O)N3CCCCC3)c3ccccc3C(=O)N2C)cc1 (centres undefined)	34.3	3.2%	u	1.9%	11.6µM*	i
COc1ccc(Nc2ncc(C(=O)N3CCN(c4ccc(F)cc4)CC3)c3ccccc23)cc1	-59.5*	u	-4.2%	0.2%	13.2%	u
O=C(CN1CCN(Cc2ccccc2)CC1)Nc1cccc(S(=O)(=O)N2CCCCCC2)c1	-68.8*	-38.4%	u	-0.7%	4.5%	u
CC(C)(C)NC(=O)C(c1ccncc1)N(Cc1ccco1)C(=O)c1ccc(-c2ccccc2)[nH]1 (centres undefined)	38.7	28.5%	u	0.2%	20.6µM*	i
NC(=O)N/N=C/c1c(Sc2nnnn2-c2ccccc2)nc2ccccn2c1=O	-67.9*	x	7.31µM*	1.6%	14.6µM*	u
CCN/N=C(\Cc1nc2ccccc2[nH]1)c1ccccc1	2.5	7.5%	16.3%	3.8%	20.6µM*	x
